Only some compounds are listed: those with a hit (about 1.1% of all), similar ones and a draw of the others.
BRCA1 expr up = qHTS Assay to Identify Small Molecule Activators of BRCA1 Expression; MCF7-BRCA1-FFLuc reporter, luminescence, 48 h; response scale: scaled: vehicle 0%, 10 µM genistein 100%; Potency, µM (doses to about 46.1 µM), actives largely listed as activators; actives 1.1% (n = 380,000); AID 624202, 2012; also: nearly all actives have a fitted effect of over 80% in size
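Using MCF7 cells harboring a BRCA1 firefly luciferase reporter, plated 2 h before compound pinning, the screen measured luminescence after 48 h incubation. Responses were normalized to DMSO and 10 microM genistein, then fitted for concentration-effect.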
p53 reactivation = qHTS assay for re-activators of p53 using a Luc reporter | H1299 p53-A138V BP100-luciferase reporter, luminescence, 24 h | Potency, µM (titrated, usually from 92.2 µM), hits mostly activators | actives 0.063% (n = 320,000) | AID 504706, 2011; also: nearly all actives have a fitted effect of over 45% in size
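p53-null H1299 cells stably carrying temperature-sensitive p53-A138V and a BP100-luciferase reporter were pinned with compounds (4-point, 1:5 series) and held 24 hrs at 37 deg C. Luminescence was read 10 min after detection reagent.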
miR-21 reporter = qHTS Assay for Modulators of miRNAs and/orActivators of miR-21; HeLa miR-21 FLuc reporter, luciferase, 48 h; Potency, µM (series often up to 38.3 µM), most hits filed as activators; 340,000 tested, under 10 active; AID 2288, 2010;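 also: miR-21 action dims this reporter so a rising signal means less miR-21 action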
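HeLa cells stably expressing CMV-driven firefly luciferase with a downstream miR-21 binding sequence, endogenously expressing miR-21, were treated with titrations (up to about 40uM final) for 48 hours at 37 degree Celsius. Luciferase luminescence was read after lysis.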
Apoferritin bind = qHTS Assay for Identification of Novel General Anesthetics | Ferritin light chain (Equus caballus), P02791 | apoferritin/1-aminoanthracene competitive binding, fluorescence | Potency, µM (titrated, usually from 77.5 µM), usual class: inhibitors | actives 0.074% (n = 350,000) | AID 485281, 2010; also: nearly all actives have a fitted effect of over 20% in size
Target sequence (P02791 2-175 limits assumed): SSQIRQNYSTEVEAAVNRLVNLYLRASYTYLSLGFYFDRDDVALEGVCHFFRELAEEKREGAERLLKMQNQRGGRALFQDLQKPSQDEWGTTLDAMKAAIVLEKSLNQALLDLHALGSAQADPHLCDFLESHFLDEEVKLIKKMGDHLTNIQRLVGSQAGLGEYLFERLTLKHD
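Horse-spleen apoferritin (10 uM) was mixed with 50% saturated 1-aminoanthracene in PBS, exposed to compounds for 10 min at room temperature, and read for fluorescence (ex 380 nm, em 535 nm). Competitive displacement was fitted with a four-parameter Hill equation.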
A number is an active result; - = inactive; ? = inconclusive; . = no result given. Calls follow the shape of the dose curve; as a rule, active = well fitted curve in the direction sought with a large enough effect; inconclusive = small, poorly fitted or top-dose-only effect, or another doubt; inactive = no such curve, though single readings can be large; an effect the other way counts as inactive or inconclusive.

SMILES	BRCA1 expr up	p53 reactivation	miR-21 reporter	Apoferritin bind
O=C(c1ccccc1)c1cc2ccccc2oc1=O	-	-	-	-
CCc1ccc(NC(=O)Nc2ccc3c(c2)CCC3)cc1	3.5µM	-	-	-
CN1/C(=C\C(=O)c2cccc([N+](=O)[O-])c2)Sc2ccccc21	2.24µM	-	-	-
Cc1ccc(SCc2nc(-c3ccccc3)no2)cc1	-	?	-	-
CCCCCC(=O)Nc1ccc2ccccc2c1	2.82µM	?	-	-
COc1ccc(CCNC(=O)c2cccn2C)cc1	2.82µM	-	-	-
Oc1c(C(c2ccc(F)cc2)N2CCOCC2)sc2nc(-c3ccco3)nn12 (stereo unspecified)	.	.	-	-
O=C(COc1ccccc1Cl)Nc1nc2c(s1)CCCC2	.	.	-	-
COc1ccc(-c2noc(CSc3ccccc3)n2)cc1OC	11.2µM	?	-	-
COc1nc(-c2ccccc2)ccc1-c1noc(-c2ccccc2)n1	6.3µM	?	-	-
CCC(=O)c1ccc(OCc2ccc(C#N)cc2)cc1	3.5µM	?	-	-
CCOc1cccc(C(=O)NC(=S)Nc2ccccc2)c1	11µM	?	-	-
O=C(NCc1ccc(F)cc1)c1c2c(nc3ccccc13)CCC2	14.1µM	-	-	-
COC(=O)N/N=C(C)/C=C/c1ccccc1	3.5µM	.	.	.
CCCC(=O)N1CCN(c2nc3ccccc3s2)CC1	?	?	-	-
Cc1cc(N2CCOCC2)ccc1/C=C1\SC(=O)N(C(C)C)C1=O	?	-	-	-
Cn1cccc1C(=O)NCCc1ccc(Cl)cc1	7.08µM	-	-	?
CCn1c(COc2ccc(OC)cc2)nc2ccccc21	11µM	-	-	?
O=C(Nc1ncc(Cc2cccc(Cl)c2Cl)s1)C1CCCO1 (stereo unspecified)	?	-	-	-
Cc1ccc2nc(=O)c(NNc3ccccc3)cnc2c1	-	-	-	-
CC(=O)c1cccc(Nc2ncnc3ccc(Br)cc23)c1	-	-	-	-
Cc1ccc2nc(NC(=O)CN3CCOCC3)sc2c1	3.5µM	?	-	-
c1ccc2sc(N3CCOCC3)nc2c1	8.91µM	-	-	-
CSc1cccc(NC(N)=O)c1	-	-	-	-
CCOc1ccc(N=Nc2c(N)[nH][nH]c2=O)cc1	5µM	?	-	-
SMILES	BRCA1 expr up	p53 reactivation	miR-21 reporter	Apoferritin bind
COc1ccc(-c2ccc(-c3noc(-c4ccccc4)n3)c(OC)n2)cc1	-	-	-	-
CC(C)C(=O)Nc1nc2ccc(S(C)(=O)=O)cc2s1	11µM	-	-	-
CC(=O)c1cccc(NC(=O)Nc2ccc3c(c2)CCC3)c1	7.1µM	-	-	-
O=C(NCCS(=O)(=O)NCc1cccs1)c1ccccc1	-	.	.	.
c1cc2c(cc1CNc1ccc(N3CCOCC3)cc1)OCO2	4.47µM	?	.	.
COc1cc2nc(N3CCCN(C)CC3)nc(OC3CCN(C)CC3)c2cc1OC	-	.	.	.
Cc1cc(C(=O)COC(=O)c2ccc(NC(=O)CC#N)cc2)c(C)n1C1CC1	4.5µM	-	.	.
CCc1ccc(C(=O)NC(=S)Nc2ccc3c(c2)OCCO3)cc1	6.31µM	?	-	-
COc1ccc(C2=NC(c3ccccc3)=Nc3ccc(C)cc3N2)cc1	.	.	-	-
CCC(=O)c1ccc(OCc2ccc(C(=O)OC)cc2)cc1	-	-	-	-
O=C(O)c1cc([N+](=O)[O-])ccc1Nc1ccccc1	-	-	-	-
COCCN(C(=O)COC(=O)CSc1ccc(Cl)cc1)c1c(N)n(Cc2ccccc2)c(=O)[nH]c1=O	-	-	.	.
CN(C)/C=C/C(=O)c1cnc(-c2ccccc2Cl)s1	6.3µM	-	-	?
CC(=O)c1ccc(NC(=S)NCCc2cccc(Cl)c2)cc1	3.16µM	-	-	?
CCc1ccc2nc(N3CCN(C(=O)c4ccco4)CC3)sc2c1	.	.	-	-
Cc1ccc2oc(=O)c3cc(C(=O)NCCc4ccc(Cl)cc4)sc3c2c1	-	.	-	-
Cc1ccc2nc(NC(=O)COC(=O)CSc3nc(C)cc(C)n3)sc2c1	10µM	?	-	-
CCn1nccc1C(=O)Nc1ccc(Cl)cc1Cl	10µM	-	-	-
CC(C)(C)C(=O)N1CCN(c2nc3ccccc3s2)CC1	3.16µM	?	-	-
CCCn1c(=O)sc2cc(NC(=O)c3ccc(OC)c(Br)c3)ccc21	-	.	-	-
COc1cc2oc(=O)cc(CN3CCN(c4ccccc4F)CC3)c2cc1Cl	-	.	.	.
COc1ccc(CC(=O)OCC(=O)Nc2ccc(C(=O)Nc3ccc(OC)cc3)cc2)cc1	11.2µM	-	-	-
CCOc1ccc(N(CC(=O)Nc2ccc(C)cc2C)S(C)(=O)=O)cc1	-	?	-	-
Cc1cc([N+](=O)[O-])ccc1NC(=O)c1ccco1	-	-	-	-
CC(Cc1ccccc1)NC(=O)c1cc2ccccc2o1 (stereo unspecified)	7.08µM	?	-	-
SMILES	BRCA1 expr up	p53 reactivation	miR-21 reporter	Apoferritin bind
CC(=O)c1ccc2c(c1)Cc1cc(C(C)=O)ccc1-2	2µM	?	-	-
Cc1cccn2c(=O)c(C(=O)NCc3ccc(F)cc3)c(O)nc12	.	.	-	-
CC(=O)c1ccc(NC(=O)C2CCN(c3nnc(C)c4c(C)n(-c5ccccc5)nc34)CC2)cc1	.	.	-	-
CCN1CCN(C(=O)C2(NC(=O)Nc3ccccc3Cl)CCCCC2)CC1	-	-	-	-
O=C(Nc1ccc2oc(=O)ccc2c1)c1cc2ccccc2o1	2.51µM	?	-	-
CCOC(=O)C1(CCCc2ccccc2)CCN(C(=O)CN2CCOC2=O)CC1	-	-	-	-
O=C(c1ccncc1)N1CCN(S(=O)(=O)c2cccc(Cl)c2)CC1	-	-	.	.
Cc1cccc(NC(=O)C2C3CCCCC32)c1 (stereo unspecified)	10µM	.	-	-
O=C(Nc1ncc(Cc2ccccc2Cl)s1)C1CCCO1 (stereo unspecified)	4.47µM	14.1µM	-	-
CCOc1ccccc1-c1nc(-c2ccc(C)nc2OC)no1	7.1µM	?	-	-
COc1ccccc1CNC(=O)CC(c1ccc(C)cc1)N1Cc2ccccc2C1=O (stereo unspecified)	-	.	-	-
C=C(C)Cn1cnc2c(oc3nc4c(cc32)CCCC4)c1=O	5.6µM	-	-	-
CCCCOc1ccc(C(=O)Nc2ccc(SC(F)F)cc2)cc1OC	-	-	-	-
O=C(/C=C/c1ccc(F)cc1)NC(=S)Nc1ccccc1O	12.6µM	-	-	-
CCC(C)C(=O)Nc1nc2ccc(S(C)(=O)=O)cc2s1 (stereo unspecified)	-	-	-	-
Cc1ccc2oc(C(=O)N(C)Cc3ccc(C)o3)c(C)c2c1	-	?	-	-
Cc1ccc(C)c(Cn2c(=O)c3c(nc4n3CCN4c3ccc(F)cc3)n(C)c2=O)c1	.	.	-	-
CCN(CC)S(=O)(=O)c1ccc2nc(NC(=O)c3ccc(Br)o3)sc2c1	.	.	-	-
COCC(=O)Nc1nc2ccc(C)cc2s1	-	?	-	-
Cc1ccc(C(=O)NCC(=O)OCc2cc(=O)n3nc(C4CC4)sc3n2)cc1	-	.	-	-
CC(Oc1ccccc1F)C(=O)NNC(=O)Cc1ccc(S(=O)(=O)N2CCOCC2)s1 (stereo unspecified)	-	.	.	.
